# Experimental data reported in PubChem BioAssay AID1839 (Johns Hopkins Ion Channel Center, 2009).
# Out of some 2,400 compounds screened, about 220 (9.2%) were called active. The sample holds actives, similar compounds and a random draw of the others, so the mix is not that of the screen.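 How the source made its calls: active means signal change above the mean of dofetilide-free buffer controls plus 3 SD, so a positive margin; inactive means the rest.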
# Assay: thallium signal changes without hERG – cell-based, CHO-K1 parental line, FluxOR thallium flux, counter-screen for hERG block protection project, confirmation (AID 1839);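 further: compounds applied alone with no dofetilide to cells lacking hERG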
# Conditions: CHO-K1 parental cells, FluxOR thallium flux fluorescence; at 10 µM
row,Compound,"signal change vs control minus 3*SD hit threshold (margin above threshold, higher = more increase)"
1,Cc1ccc(NC(=O)c2c([N+](=O)[O-])c(C(C)(C)C)nn2C)cc1,-22.3% (inactive)
2,COc1ccc(C(=O)NNC(=O)C(=O)NC2CCCCC2)cc1,-33.5% (inactive)
3,CCOC(=O)c1sc(NN=C(C(=O)OC)C(=O)OC)c(C(=O)OCC)c1C,-7.4% (inactive)
4,Clc1cccc(OCCCN2CCCC2)c1Cl,-24.8% (inactive)
5,Cc1ccc(C(=O)NNc2cc(N3CCCC3)nc(N3CCCC3)n2)cc1,-21.8% (inactive)
6,O=C(NC(=S)NCCc1ccccc1)c1cccc(Cl)c1,-28.3% (inactive)
7,COC(=O)C1=NN(C(=O)c2ccc(Cl)cc2)C(O)(c2ccccc2)C1 (centres undefined),17.7% (active)
8,Cc1ccc(C)c(NC(=S)NC(=O)c2cncc(Br)c2)c1,-24.9% (inactive)
9,O=C(NC(=S)Nc1nc2ccccc2s1)c1cccs1,-8.5% (inactive)
10,CC(C)(C)c1ccc(C(=O)NC(=S)Nc2nc3c(s2)CCCC3)cc1,-9.2% (inactive)
11,Cc1cccc(NC(=O)CN2C(=O)S/C(=C\c3ccc(-c4cccc(C(=O)O)c4C)o3)C2=O)c1,-29.7% (inactive)
12,CCC1=NN(C(=O)c2ccc(Cl)cc2)C(O)(c2ccccc2)C1 (centres undefined),-32.2% (inactive)
13,Cc1ccc(NC(=O)C(=O)NNC(=O)c2ccccc2C)cc1Cl,35% (active)
14,Cc1cc(-c2cccnc2)c(C#N)c(SCc2cccc(F)c2)n1,-37.3% (inactive)
15,CCCCCOc1ccc(C2C(C(C)=O)=C(C)Nc3ncnn32)cc1OC (centres undefined),-35.5% (inactive)
16,CCC(=O)Nc1ccc(N2CCOCC2)c(S(=O)(=O)Nc2ccc(OC)cc2)c1,-21.7% (inactive)
17,CCOC(=O)N1CCN(C(=O)CCn2c(=S)[nH]c3ccsc3c2=O)CC1,-14.4% (inactive)
18,CCOC(=O)c1ccc(Oc2cc(C)nc(SC)n2)cc1,-8.1% (inactive)
19,O=[N+]([O-])c1ccc(CSc2nnc(SCc3ccc(Cl)cc3)s2)cc1,-24.5% (inactive)
20,S=c1[nH]c2ccccc2c2ccccc12,-25% (inactive)
21,COc1cc(/C=C/C(=O)N[C@@H](Cc2c[nH]c3ccccc23)C(=O)O)ccc1O,-19.7% (inactive)
22,CCNC(=S)N/N=C1\C(=O)c2cccc3cccc1c23,-16.8% (inactive)

row,Compound,"signal change vs control minus 3*SD hit threshold (margin above threshold, higher = more increase)"
1,CCOC(=O)NC(=S)Nc1ccc(C(C)(C)C)cc1Br,-0.4% (inactive)
2,Cc1ccc(C(=O)CC(=O)c2ccccc2C)c(O)c1,-34% (inactive)
3,O=C1NCC(=O)N2C(c3ccccc3)c3[nH]c4ccccc4c3C[C@@H]12 (some centres undefined),-28.2% (inactive)
4,Nc1nnc(SCC(=O)OCc2ccc(F)cc2)s1,-40.4% (inactive)
5,CCCN(CCC)C(=S)NC(=O)c1ccc(Cl)cc1Cl,27% (active)
6,O=C(NC(=S)N1CCCc2ccccc21)c1ccc([N+](=O)[O-])cc1,-14.7% (inactive)
7,CCCCCn1c(=S)[nH]c2ncccc2c1=O,-0.3% (inactive)
8,CSC(=S)N/N=C(\C)c1ccccc1,15.8% (active)
9,Cc1ccc(-c2nc(N)s[n+]2-c2ccccc2)cc1,-7.8% (inactive)
10,NC(=O)C1CCN(C(=O)c2cc3c(s2)CCCC3)CC1,-20.8% (inactive)
11,Cc1cccc(N2CCN(C(=O)Cc3c(C(=O)O)[nH]c4ccc(Cl)cc34)CC2)c1C,-33.6% (inactive)
12,O=c1c(O)c(-c2cccs2)oc2ccc(Cl)cc12,64.2% (active)
13,CCC1(C)Cc2c(sc3[nH]c(=S)n(Cc4ccccc4)c(=O)c23)CO1 (centres undefined),10.6% (active)
14,COc1ccc(OCC(=O)NNC(=O)C(=O)Nc2cc(OC)ccc2OC)cc1,-1.8% (inactive)
15,COC(=O)c1ccc(C(=O)NC(=S)Nc2nc3c(s2)CCCC3)cc1,2% (active)
16,C/C(=N\NC(=O)c1ccoc1C)c1cccc2ccccc12,-5.5% (inactive)
17,COc1ccc(OC)c(NC(=O)COC(=O)c2ccc(-n3cnnn3)cc2)c1,-34.5% (inactive)
18,CCOC(=O)C1=C(O)/C(=C/c2ccc(OCC(=O)O)c(OC)c2)SC1=Nc1ccc(OCC)cc1,-28.1% (inactive)
19,C[n+]1ccccc1COc1ccc(C(C)(C)C)cc1,-20.4% (inactive)
20,COc1cccc(C(=O)NNC(=O)C(=O)Nc2ccc(C)cc2)c1,28.8% (active)
21,CCOC(=O)C1CCCN(C(=O)CN2C(=O)c3ccccc3C2=O)C1 (centres undefined),-35.1% (inactive)
22,CCc1ccc(NC(=S)Nc2cccc(OC)c2)cc1,-32.4% (inactive)

row,Compound,"signal change vs control minus 3*SD hit threshold (margin above threshold, higher = more increase)"
1,Fc1cccc2sc(Nc3nnc(-c4ccccc4)o3)nc12,39.2% (active)
2,CCOC(=O)c1c(-c2ccc(C)o2)csc1NC(=S)NC(=O)N(C)C,-14.3% (inactive)
3,S=c1[nH]cnc2scc(-c3ccc(Br)cc3)c12,-22% (inactive)
4,C=C(C)CNC(=S)NN=C1c2ccccc2-c2ccccc21,-25% (inactive)
5,CCOc1ccccc1NC(=O)C(=O)CC(=O)c1cccc(OC)c1,-25.9% (inactive)
6,O=c1c2[nH]c3ccccc3c2nc2n1CCCS2,-3.7% (inactive)
7,O=C(Nc1nc(-c2ccccc2)c(-c2ccccc2)o1)c1ccc(F)cc1,-18.6% (inactive)
8,Cc1ccnc(SCCn2c(N3CC(C)OC(C)C3)nc3c2c(=O)n(C)c(=O)n3C)n1 (centres undefined),-31.9% (inactive)
9,O=c1c(-c2ccccc2)[n+]([O-])c2ccccc2n1O,-26.3% (inactive)
10,CCc1ccc(NC(=O)C(=O)NNC(=O)c2cccs2)cc1,18.1% (active)
11,CCC1=NN(C(=O)c2ccc(Cl)cc2)C(O)(c2ccc(C)cc2)C1 (centres undefined),-25.9% (inactive)
12,O=c1c2c3c(sc2[nH]c(=S)n1Cc1ccco1)CCC3,-6.1% (inactive)
13,O=C(CCc1nc(-c2ccccc2)no1)N1CCCC1,-26.5% (inactive)
14,Cc1ccccc1NC(=O)C(=O)NNC(=O)COc1ccc2ccccc2c1,-2.5% (inactive)
15,Cn1c(=O)c(-c2cc(=O)[nH][nH]2)c(O)c2ccccc21,-23.6% (inactive)
16,Cc1nn(-c2ccccc2)c(N2CCCC2)c1/C=N/O,-24.6% (inactive)
17,CCOC(=O)c1c(NS(C)(=O)=O)sc2c1CCC(C)C2 (centres undefined),-5.6% (inactive)
18,COc1ccccc1C(=O)NNC(=O)C(=O)Nc1ccc(C)cc1,59.6% (active)
19,NC(=O)c1cccc(N=Cc2cc(Cl)cc(Cl)c2O)c1,-22.3% (inactive)
20,CCOC(=O)C1CCCCN1Cc1ccc(F)cc1 (centres undefined),-18.3% (inactive)
